In PubChem BioAssay (Tox21):
Inconclusive results are not listed. Entries that show only a call come without a potency. Calls of active or inactive are those of the source. The call rests on the fitted dose curve; in most records, active means well fitted cell-killing curve with a large enough effect in the repeat runs; inconclusive means weak or mixed curves, or effect the other way; inactive means flat fitted curve, though single readings scatter.

Experiment: qHTS assay to identify small molecule antagonists of the estrogen receptor alpha (ER-alpha) signaling pathway using the BG1 cell line in the presence of 0.1 nM 17-beta-estradiol - cell viability counter screen (AID 1259241); further: nearly all actives have a fitted effect of over 40% in size
Settings: VM7Luc4E2 (BG1) viability, CellTiter-Fluor protease, 22 h, 0.1 nM estradiol agonist added; series mostly up to 92.4 µM
Procedure, shortened: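 In this screen, hormone-deprived VM7Luc4E2 cells were seeded at 4,000 per well, dosed with compound and 0.1 nM estradiol final, and incubated 22 hr at 37C and 5% CO2; fluorogenic live-cell protease signal reported viability.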
For `CCc1ccccc1O`, the Potency was “inactive”. In the case of `Cc1cc(O)cc(C)c1Cl`, the Potency is reported as “inactive”. In the case of `CCOC(=O)/C=C\C(=O)OCC`, the Potency is reported as “inactive”. With `CC1=C(CC(=O)O)c2cc(F)ccc2/C1=C\c1ccc(S(C)=O)cc1` (stereo not given) the Potency was “inactive”. For `Nc1cc(-c2ccncc2)c[nH]c1=O`, the Potency was “inactive”. With `CCCCCCCCCCC=CC1CC(=O)OC1=O` (stereo not given) the Potency was “inactive”. With `C=CC(=O)OCCCCCCCC(C)C` the Potency was “inactive”. With `CCCCOCCOCCOC(=O)CCCCC(=O)OCCOCCOCCCC` the Potency was “inactive”. For `O=C(O)c1ccc([N+](=O)[O-])cc1`, the Potency was “inactive”. In the case of `CC1(C)CC(N=C=O)CC(C)(CN=C=O)C1` (stereo not given), the Potency is reported as “inactive”. For `NC(=O)/N=N/C(N)=O`, the Potency was “inactive”. With `CNC[C@H](O)[C@@H](O)[C@H](O)[C@H](O)CO` the Potency was “inactive”. For `CC(=O)Nc1ccc(C(=O)O)cc1`, the Potency was “inactive”. For `O=C1O[C@H](CO)[C@@H](O)[C@H](O)[C@H]1O`, the Potency was “inactive”. For `C=C(C)C(=O)OCCCCCC`, the Potency was “inactive”.
